Screening data (PubChem BioAssay)
Sampled rows, rich in hits. Any-hit rate of the full collection: about 2.8%.
SNCA expr inh = SNCA gene expression inhibition | AID 1671194 | HEK-293 SNCA-luciferase knock-in, luminescence, 24 h | 0.17% of 140,000 active | Potency, µM (series often up to 57.2 µM), without a hit: top-dose activity change, negative = inhibition, usual class: inhibitors;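 also: potency is read from the fitted curve at half-maximal effect; plate controls were DMSO cells for no effect and cell-free wells for full effect; nearly all actives have a fitted effect of over 45% in size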
SNCA viab count = reduces viability of HEK-293 SNCA reporter cells; HEK-293-SNCA-luc viability, GF-AFC fluorescence, 24 h; Potency, µM (series often up to 57.1 µM), inactives show at the highest dose activity change, negative = cytotoxicity, most hits filed as cytotoxic; 0.12% of 150,000 active; AID 1671193;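 also: potency is read from the fitted curve at half-maximal effect; 0% = DMSO-treated cells and -100% = medium-only wells without cells; nearly all actives have a fitted effect of over 30% in size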
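Cytotoxicity counterscreen: after 24 h compound treatment of genome-edited SNCA-luciferase HEK-293 cells, live-cell protease substrate GF-AFC read by fluorescence after 30 min; activity scaled between DMSO (0%) and medium-only (-100%), curves Hill-fitted.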
IP6K1 inhibitor = blocks human inositol hexakisphosphate kinase 1 | Q92551 | IP6K1 kinase, ADP-Glo luminescence, 2 h; active compounds read low | activity change, % (series mostly up to about 58 µM) | 0.81% of 140,000 active | AID 1645851; in the data active = activity change below about -25%; also: % is scaled to controls: 0 for no effect and ±100 for the full control effect
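ADP-Glo luminescence measures ADP made by human IP6K1 during a 2 h RT reaction with ATP/IP6 (mix at 1.3 mM/130 uM); top library doses 57.5 and 19.1 uM final.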
KDM5B inhibitor = KDM5B demethylase inhibition; KDM5B demethylase, FDH-coupled NADH fluorescence (FDH is formaldehyde dehydrogenase); Potency, µM (highest dose often 57.7 µM), most hits filed as inhibitors; 2.6% of 220,000 active; AID 1347165; also: potency is read from the fitted curve at half-maximal effect; 0% is about no effect; nearly all actives have a fitted effect of over 70% in size
Target sequence (Q9UGL1 whole entry, looked up): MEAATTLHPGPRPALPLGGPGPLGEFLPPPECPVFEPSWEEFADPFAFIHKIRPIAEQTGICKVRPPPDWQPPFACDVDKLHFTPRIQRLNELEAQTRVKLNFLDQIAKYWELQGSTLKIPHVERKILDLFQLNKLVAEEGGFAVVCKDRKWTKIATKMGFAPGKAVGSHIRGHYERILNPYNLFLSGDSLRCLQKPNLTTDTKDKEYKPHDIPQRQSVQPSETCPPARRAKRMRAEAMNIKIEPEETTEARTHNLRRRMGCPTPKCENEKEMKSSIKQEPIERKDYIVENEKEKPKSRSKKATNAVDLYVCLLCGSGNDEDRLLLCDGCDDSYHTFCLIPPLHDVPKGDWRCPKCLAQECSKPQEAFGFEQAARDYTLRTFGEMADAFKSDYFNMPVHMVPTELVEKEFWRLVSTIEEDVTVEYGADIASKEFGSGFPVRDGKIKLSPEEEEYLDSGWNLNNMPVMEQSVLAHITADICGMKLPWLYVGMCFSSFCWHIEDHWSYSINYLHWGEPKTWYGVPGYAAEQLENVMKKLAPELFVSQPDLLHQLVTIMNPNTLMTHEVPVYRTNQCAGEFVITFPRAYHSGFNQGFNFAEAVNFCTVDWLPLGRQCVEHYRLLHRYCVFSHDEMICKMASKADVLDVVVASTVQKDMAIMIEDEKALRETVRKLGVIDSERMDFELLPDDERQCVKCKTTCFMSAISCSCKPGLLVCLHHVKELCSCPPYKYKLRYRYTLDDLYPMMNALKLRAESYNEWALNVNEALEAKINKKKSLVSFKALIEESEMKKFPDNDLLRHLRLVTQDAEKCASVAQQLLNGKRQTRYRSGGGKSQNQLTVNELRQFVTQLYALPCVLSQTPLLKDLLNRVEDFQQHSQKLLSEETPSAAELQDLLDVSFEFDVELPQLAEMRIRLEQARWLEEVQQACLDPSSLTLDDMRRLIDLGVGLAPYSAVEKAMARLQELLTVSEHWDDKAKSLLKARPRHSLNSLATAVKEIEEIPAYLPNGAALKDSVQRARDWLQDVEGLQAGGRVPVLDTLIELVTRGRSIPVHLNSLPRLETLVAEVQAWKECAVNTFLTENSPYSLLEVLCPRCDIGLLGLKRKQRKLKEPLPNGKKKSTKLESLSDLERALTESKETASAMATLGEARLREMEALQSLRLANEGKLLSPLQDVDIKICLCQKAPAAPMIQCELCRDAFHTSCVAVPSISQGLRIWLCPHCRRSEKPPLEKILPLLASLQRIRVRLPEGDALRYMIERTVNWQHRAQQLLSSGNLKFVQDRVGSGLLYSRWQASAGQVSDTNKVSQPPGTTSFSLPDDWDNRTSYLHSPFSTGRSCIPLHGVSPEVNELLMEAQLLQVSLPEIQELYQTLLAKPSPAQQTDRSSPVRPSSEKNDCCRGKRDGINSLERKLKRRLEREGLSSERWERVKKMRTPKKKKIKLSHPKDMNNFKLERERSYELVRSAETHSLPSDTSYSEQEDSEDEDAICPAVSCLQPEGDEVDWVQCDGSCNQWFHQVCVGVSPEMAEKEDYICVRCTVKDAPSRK
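Compound dilutions met 200 nM (final) KDM5BΔAP for 10 min at room temperature before substrate addition. The substrate mix held 12.5 µM H3K4me3 with cofactors 25 µM α-ketoglutarate and 50 µM Fe²⁺. NADH signal gain over 30 min defined activity.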
* marks the source's active call; other numbers are inactive results; i = inactive; ? = inconclusive; · = no result shown; ! = a repeat was not active; [ ] = another dose, or the depositor's remark. Unless noted, calls follow the shape of the dose curve; as a rule, active = well fitted curve in the direction sought with a large enough effect; inconclusive = small, poorly fitted or top-dose-only effect, or another doubt; inactive = no such curve, though single readings can be large; an effect the other way counts as inactive or inconclusive.

SMILES	SNCA expr inh	SNCA viab count	IP6K1 inhibitor	KDM5B inhibitor
COc1ccc(-c2ccc3c(c2)C(=O)N2C[C@@H](NS(=O)(=O)c4ccc(F)cc4)C[C@H]2C(=O)N3)c(OC)c1	?	?	-0.4	35.5µM*
COc1ccccc1-c1ccnc(-c2nnc(C)n2CCN2CCOCC2)c1	-7.7%[87.6 µM]	0.1%[87.6 µM]	-6.7	39.8µM*
COc1ccc(C(=O)Nc2nc3c(s2)C[C@@H]2[C@](C)(CO)[C@H](O)CC[C@@]2(C)[C@@H]3CC(=O)N2CCC(C)CC2)cc1	-33.6%	?	-7.8	28.2µM*
O=C(c1cccc2nccnc12)N1CCOC(C(F)(F)F)C1 (configuration not stated)	-11.0%	-0.7%	14.5	i
CCOc1ccc(-n2c(SCc3nc(-c4ccccc4C)no3)nnc2-c2ccccc2)cc1	-5.5%	9.2%	-11.5	i
CS(=O)(=O)N1CCc2ccc(C(=O)NCCN3CCc4ccccc4C3)cc21	25.1%	0.1%	-3.6	28.2µM*
Cc1cc(C[C@@H]2COC[C@@H]2NC(=O)c2ccc(S(N)(=O)=O)cc2)on1	12.0%	5.0%	12.9	i
COc1ccccc1CC(=O)N[C@@H]1CN(c2ncccn2)C[C@H]1CN(C)C	6.9%	2.2%	12.0	22.4µM*
COc1ccc(OC)c(CN2CCCn3nc(C)c(-c4ccccc4OCc4ccccc4)c32)c1	?	3.98µM*	1.1	28.2µM*
CC(C)C[C@@H]1N[C@H](C(=O)NC2CCC2)Cc2cn(CC3CC3)c3cccc1c23	?	-5.2%[87.6 µM]	-5.0	i
CC(=O)Nc1cccc(-c2cc(-c3c(C)noc3C)c3cncn3c2)c1	35.5%[87.6 µM]	3.4%[87.6 µM]	-5.4	39.8µM*
CCN(CC)S(=O)(=O)c1ccc2c(c1)N(CC(=O)N1CCN(c3ccc(F)cc3)CC1)C(=O)CO2	-2.9%	?	-2.2	i
Cc1cc(NC(=O)c2cc3n(n2)CC(c2ccc(Cl)cc2)OC3)ccc1F (configuration not stated)	23.4%	5.9%	20.5	?
O=C(CSCc1ccc(F)cc1)N1CCc2c([nH]c3ccccc23)C1c1ccc(Cl)cc1 (configuration not stated)	10µM*	-6.3%	19.6	?
COCCN1CCOC2(CCN([S+](=O)([O-])c3cccc(C)c3)CC2)C1=O	-12.8%[87.6 µM]	-14.6%[87.6 µM]	-1.5	i
COc1cccc(C(=O)NCc2nnc3ccc(-c4ccc(C)cc4)nn23)c1OC	-14.6%	-17.8%	-20.0	14.1µM*
Cc1cc(C(=O)N2C[C@@H](COCC3CC3)[C@H](c3ccccn3)C2)n[nH]1	-13.1%	0.2%	1.7	i
COCCN1CCC2(C1)CN(C)c1ccc(C(=O)Nc3ccccc3)cc12 (configuration not stated)	10µM*	-1.7%[87.6 µM]	-4.8	25.1µM*
COc1ccc(-c2cc3c(=O)n(CCNC(=O)c4ccc(F)c(F)c4)ccn3n2)cc1	96.7%	-1.9%	-0.9	?
O=C(NCC1CC1)c1nc2c(o1)CCN(Cc1ccc(F)cc1F)CC2	-23.5%[87.6 µM]	-0.4%[87.6 µM]	7.8	i
CC1=C[C@@H](CN2CCN(CCO)CC2)[C@H](C(C)C)C[C@H]1Cc1nnc(-c2ccccc2F)o1	10.1%	-30.0%	4.2	i
COCCN1CCC2(C1)CN(C)c1ccc(C(=O)Nc3ccc(F)cc3)cc12 (configuration not stated)	-2.3%[87.6 µM]	-7.1%[87.6 µM]	10.3	?
O=C(O)c1ccccc1O	-53.5%[25.6 µM]	7.4%[23.9 µM]	-4.5	·
Cc1ccc(OCC(=O)Nc2ccc3oc(-c4cccc5ccccc45)nc3c2)c(-n2cnnc2)c1	·	·	·	i
O=C(O)c1ccc(CN2Cc3[nH]cnc3C[C@H]2c2nc(-c3ccc(F)cc3)no2)cc1	36.3%[87.6 µM]	12.0%[87.6 µM]	11.7	?
SMILES	SNCA expr inh	SNCA viab count	IP6K1 inhibitor	KDM5B inhibitor
Cc1ccc(C#N)c(N2CCCC(c3nnc(Cn4cccn4)n3C)C2)n1 (configuration not stated)	-8.0%	-4.3%	7.1	28.2µM*
Cc1cn2c(=O)cc(COC(=O)C(C)Oc3ccccc3)nc2s1 (configuration not stated)	-8.8%	-0.3%	-3.6	i
COc1ccc(-c2noc([C@@H]3CCCN3C(=O)Cc3cccc(F)c3)n2)cc1OC	5.2%	-13.1%	-1.3	25.1µM*
CN1CC(=O)N(C2CCCNC2)Cc2c1ncnc2N1CCc2ccccc2C1 (configuration not stated)	109.4%	6.0%	-14.8	50.1µM*
CN1Cc2cccn2CC1CNC(=O)c1ccccc1 (configuration not stated)	-4.2%	-7.6%	-4.4	28.2µM*
CCOc1cccc(-c2noc(-c3nnn4c3COC(c3cccc(OC)c3)C4)n2)c1 (configuration not stated)	1.5%	6.6%	7.9	25.1µM*
Cc1nnsc1C(=O)N[C@H]1CCN2C(=O)N(c3ccc(F)c(Cl)c3)C(=O)[C@@H]2C1	-12.3%[87.6 µM]	-2.5%[87.6 µM]	6.0	i
COCCNC(=O)c1cc(C2CC2)nc2c1c(C1CCCN1)nn2-c1ccccc1 (configuration not stated)	203.4%	1.8%	8.7	i
Cc1ccc(NC(=O)CSc2ncccc2C#N)cc1C	·	·	·	i
COc1ccc(/C=C(/C#N)c2ccccn2)cc1F	·	·	·	i
COc1ncccc1-c1ccnc(-c2nnc(C)n2C2CCCCC2)c1	?	-15.9%[87.6 µM]	-5.1	28.2µM*
COc1cccc(-c2cc3c(=O)n(CCNC(=O)c4ccc(OC)c(F)c4)ccn3n2)c1	9.8%	7.8%	-6.8	20µM*
COc1ccc(-n2ncc(C(=O)NCc3ccco3)c2C2CCN(C(=O)OC(C)(C)C)CC2)cc1	8.6%	4.8%	13.8	i
CCN(CC)c1cc(CCC(=O)NCc2ccccc2C)ccn1	-29.6%	-1.8%	17.7	?
N#Cc1cccc(-c2ccnc(N[C@H]3CO[C@H]4[C@@H]3OC[C@@H]4NC(=O)C3CCCCC3)n2)c1	-17.8%[87.6 µM]	-0.8%[87.6 µM]	6.6	35.5µM*
COc1ccc(-c2nc3c(c(=O)[nH]2)CCN(S(=O)(=O)c2cccs2)C3)cc1	-16.1%	-6.5%	28.7	20µM*
O=C(NC1CCOCC1)c1ccc2c(c1)C1(CCN(CC3CC3)C1)CN2Cc1ccccc1 (configuration not stated)	3.4%	-5.5%	11.2	28.2µM*
CCCCc1ccc(NC(=O)CC)cc1	·	·	·	i
CC(C)(C)c1cc(Br)c(O)c(C(C)(C)C)c1	·	·	·	i
Cn1nc(C2CCNC2)c2c(C(=O)N3CCOCC3)cc(C3CC3)nc21 (configuration not stated)	2.2%	-6.4%	-1.6	89.1µM*
Cc1cccc(OCC(=O)N2CCCN(c3cc(-c4ccc(Cl)cc4)[nH]n3)CC2)c1	?	?	9.0	14.1µM*
CCCS(=O)(=O)Nc1ccc2n(c1=O)C[C@H]1C[C@@H]2CN(C(=O)c2ccc(-c3ccccc3)cc2)C1	37.9%	1.1%	-10.2	20µM*
Cc1ccc(F)c(OC2(C(=O)O)CCN(c3cnc4ccccc4n3)CC2)c1	-2.2%	-5.2%	-1.2	20µM*
NC1(C(=O)NCc2nc(-c3cccc(F)c3)c(-c3ccccn3)[nH]2)CCC1	-7.9%	-19.2%	8.2	?
COC(=O)N1CCCN(c2nc3ncccc3o2)CC1	-18.8%[87.6 µM]	-2.8%[87.6 µM]	-6.0	25.1µM*
COc1ccc(OCC2(C)COc3ccc(C(=O)NCCN4CCOCC4)cc3N2)cc1 (configuration not stated)	-8.5%[87.6 µM]	2.2%[87.6 µM]	-2.8	35.5µM*
Cc1ccc(C(=O)N2CCC3(CC2)N=C(c2ccc(C)cc2)NO3)cc1	26.4%	-0.7%	-19.0	i
O=C(Nc1ccc(F)cc1)c1ccc2cc[nH]c2n1	-34.3%[87.6 µM]	?	5.5	112µM*
